# Paper PMC5700166
# Changes are numbered by the printed parent chain.
# Tests used:
# Test in all cases: protein-binding microarray (PBM); PBM: ~300 nM protein, 6 mM HEPES pH 7.8, 80 mM KCl, 0.5 mM EDTA, 0.5 mM EGTA, 6% glycerol, 35 ng/ul poly-dIdC, 1% milk, 1 h, room temperature; Ap Aiptasia and Nv Nematostella (sea anemones) / Co Capsaspora / Aq Amphimedon (sponge) / Dm Drosophila / Hu human; RHD is the Rel homology domain; high values mean tight binding
# Settings in all cases: dsDNA, one strand shown
# GST-Ap-NF-kB RHD = target: T1, GST-Ap-NF-kB RHD (Exaiptasia pallida (Aiptasia), UniProt A0A913YAJ5 2-422)
# T1 sequence: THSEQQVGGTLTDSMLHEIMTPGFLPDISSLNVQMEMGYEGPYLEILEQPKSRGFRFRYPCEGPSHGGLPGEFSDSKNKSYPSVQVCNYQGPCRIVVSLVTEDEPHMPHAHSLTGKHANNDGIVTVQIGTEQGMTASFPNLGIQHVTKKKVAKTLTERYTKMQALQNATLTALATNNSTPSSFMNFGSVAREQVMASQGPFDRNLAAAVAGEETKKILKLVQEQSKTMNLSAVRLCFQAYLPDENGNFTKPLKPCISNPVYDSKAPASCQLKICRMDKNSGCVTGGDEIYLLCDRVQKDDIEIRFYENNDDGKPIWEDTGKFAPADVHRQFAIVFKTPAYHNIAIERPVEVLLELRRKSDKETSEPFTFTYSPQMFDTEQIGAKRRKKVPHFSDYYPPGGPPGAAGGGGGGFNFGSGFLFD
# [1] = target: T2, GST-Nv-NF-kB (Cys allele) (Nematostella vectensis, UniProt E5G601 2-411)
# T2 sequence: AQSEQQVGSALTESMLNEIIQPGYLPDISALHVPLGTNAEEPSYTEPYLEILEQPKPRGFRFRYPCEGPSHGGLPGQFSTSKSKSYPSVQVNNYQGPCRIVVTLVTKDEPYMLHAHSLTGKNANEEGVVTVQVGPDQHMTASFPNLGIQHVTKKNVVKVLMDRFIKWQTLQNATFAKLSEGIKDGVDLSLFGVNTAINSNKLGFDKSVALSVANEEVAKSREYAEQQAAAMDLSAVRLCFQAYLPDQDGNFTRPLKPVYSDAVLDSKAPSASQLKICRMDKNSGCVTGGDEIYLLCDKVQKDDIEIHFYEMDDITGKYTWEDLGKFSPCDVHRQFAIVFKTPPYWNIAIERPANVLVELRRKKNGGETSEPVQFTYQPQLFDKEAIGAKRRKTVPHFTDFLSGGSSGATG
# [2] = target: T3, GST-Nv-NF-kB (Ser allele) (Nematostella vectensis, UniProt A7UNT2 2-411)
# T3 sequence: T2 sequence with Q21R, C66S, S207N, E215Q, V217A, E225K, A268E, D399E
# GST-Co-NF-kB = target: T4, GST-Co-NF-kB (Capsaspora owczarzaki, UniProt F1ARL5 200-546)
# T4 sequence: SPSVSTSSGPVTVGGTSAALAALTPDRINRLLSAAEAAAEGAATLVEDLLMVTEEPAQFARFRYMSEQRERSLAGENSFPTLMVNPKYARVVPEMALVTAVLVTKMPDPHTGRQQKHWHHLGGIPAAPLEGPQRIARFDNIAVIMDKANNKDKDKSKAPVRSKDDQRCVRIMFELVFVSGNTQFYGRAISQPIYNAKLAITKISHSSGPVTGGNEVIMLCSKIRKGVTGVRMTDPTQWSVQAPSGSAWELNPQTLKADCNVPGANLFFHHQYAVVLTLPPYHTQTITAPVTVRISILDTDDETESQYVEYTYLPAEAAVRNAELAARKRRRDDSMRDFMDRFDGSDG
# GST-Dm-Relish = target: T5, GST-Dm-Relish (Drosophila melanogaster, UniProt Q94527 99-473)
# T5 sequence: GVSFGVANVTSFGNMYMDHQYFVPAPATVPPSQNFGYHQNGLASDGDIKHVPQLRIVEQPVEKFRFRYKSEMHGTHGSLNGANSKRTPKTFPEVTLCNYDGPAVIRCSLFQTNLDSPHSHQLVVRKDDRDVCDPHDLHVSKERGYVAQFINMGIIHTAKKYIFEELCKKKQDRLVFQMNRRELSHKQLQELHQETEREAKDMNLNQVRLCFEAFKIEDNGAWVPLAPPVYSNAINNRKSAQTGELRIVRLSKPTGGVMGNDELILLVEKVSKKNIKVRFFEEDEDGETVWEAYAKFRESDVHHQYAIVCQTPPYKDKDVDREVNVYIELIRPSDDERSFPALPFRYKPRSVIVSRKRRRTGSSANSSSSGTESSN
# GST-Aq-NF-kB = target: T6, GST-Aq-NF-kB (Amphimedon queenslandica, UniProt A9Y5G7 2-389)
# T6 sequence: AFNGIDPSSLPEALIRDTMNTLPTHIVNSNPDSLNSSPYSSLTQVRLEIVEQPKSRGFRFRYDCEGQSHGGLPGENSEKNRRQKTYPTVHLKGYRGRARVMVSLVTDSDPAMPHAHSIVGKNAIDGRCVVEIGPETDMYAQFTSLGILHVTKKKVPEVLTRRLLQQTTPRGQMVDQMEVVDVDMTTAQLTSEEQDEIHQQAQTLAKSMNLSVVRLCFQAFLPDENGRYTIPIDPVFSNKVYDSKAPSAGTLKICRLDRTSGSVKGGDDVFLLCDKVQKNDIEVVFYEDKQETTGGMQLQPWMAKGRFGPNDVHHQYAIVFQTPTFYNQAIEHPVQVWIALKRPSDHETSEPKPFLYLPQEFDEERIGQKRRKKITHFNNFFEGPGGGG
# GST-Hu-p50 = GST-Hu-p50 (Homo sapiens, UniProt P19838 7-356)
# Chain of GST-Hu-p50 (P19838 7-356): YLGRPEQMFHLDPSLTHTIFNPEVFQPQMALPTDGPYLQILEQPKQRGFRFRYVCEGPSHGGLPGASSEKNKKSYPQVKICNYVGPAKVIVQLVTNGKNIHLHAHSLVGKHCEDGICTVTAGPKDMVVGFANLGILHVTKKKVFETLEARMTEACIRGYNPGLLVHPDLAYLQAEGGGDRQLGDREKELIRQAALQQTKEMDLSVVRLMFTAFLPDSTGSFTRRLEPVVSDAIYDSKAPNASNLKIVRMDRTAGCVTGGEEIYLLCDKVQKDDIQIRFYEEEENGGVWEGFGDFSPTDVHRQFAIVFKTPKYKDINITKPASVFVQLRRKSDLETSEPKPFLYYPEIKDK
Sequence,binding signal (GST-Ap-NF-kB RHD),binding signal [1],binding signal [2],binding signal (GST-Co-NF-kB),binding signal (GST-Dm-Relish),binding signal (GST-Aq-NF-kB),binding signal (GST-Hu-p50)
CCGATTAACATCAAGGGAAATCCTGATGTTAATCGGGTCTTGATTCGCTTGACGCTGCTG,5.35 z-score,7.47 z-score,6.52 z-score,3.33 z-score,6.05 z-score,6.57 z-score,4.65 z-score
CCGATTAACATCAAAAGGGAATTTGATGTTAATCGGGTCTTGATTCGCTTGACGCTGCTG,3.2 z-score,6.76 z-score,7.17 z-score,1.41 z-score,4.25 z-score,4.96 z-score,5.13 z-score
CCGATTAACATCAGGGAAAGACCTGATGTTAATCGGGTCTTGATTCGCTTGACGCTGCTG,3.24 z-score,5.27 z-score,4.32 z-score,1.41 z-score,5.61 z-score,7.5 z-score,3.67 z-score
CCGATTAACATCAAAGAATTCCCTGATGTTAATCGGGTCTTGATTCGCTTGACGCTGCTG,5.56 z-score,7.26 z-score,7.47 z-score,4.52 z-score,5.42 z-score,6.11 z-score,5.05 z-score
CCGATTAACATCAAAAAATCCCCTGATGTTAATCGGGTCTTGATTCGCTTGACGCTGCTG,11.7 z-score,11.9 z-score,13.6 z-score,6.83 z-score,10.7 z-score,9.56 z-score,8.06 z-score
CCGATTAACATCAGGGGGATAAATGATGTTAATCGGGTCTTGATTCGCTTGACGCTGCTG,5.25 z-score,5.54 z-score,5.46 z-score,7.85 z-score,3.78 z-score,4.4 z-score,4.82 z-score
CCGATTAACATCAGGGGATTGGATGATGTTAATCGGGTCTTGATTCGCTTGACGCTGCTG,4.77 z-score,4.99 z-score,6.52 z-score,2.06 z-score,2.73 z-score,3.69 z-score,4.98 z-score
CCGATTAACATCAAACTTCCCCGTGATGTTAATCGGGTCTTGATTCGCTTGACGCTGCTG,6.81 z-score,8.41 z-score,8.97 z-score,8.65 z-score,7.92 z-score,7.04 z-score,6.45 z-score
CCGATTAACATCAAAACCCCCCATGATGTTAATCGGGTCTTGATTCGCTTGACGCTGCTG,8.56 z-score,6.62 z-score,6.57 z-score,4.66 z-score,9.53 z-score,7.39 z-score,6.77 z-score
CCGATTAACATCACGTACTTCCCTGATGTTAATCGGGTCTTGATTCGCTTGACGCTGCTG,1.66 z-score,1.92 z-score,1.78 z-score,1.1 z-score,7.92 z-score,3.04 z-score,1.38 z-score
CCGATTAACATCACAAATTACCCTGATGTTAATCGGGTCTTGATTCGCTTGACGCTGCTG,3.66 z-score,5.32 z-score,5.44 z-score,3.35 z-score,3.01 z-score,4.95 z-score,4.07 z-score
CCGATTAACATCAGGGAACTCCCTGATGTTAATCGGGTCTTGATTCGCTTGACGCTGCTG,8.33 z-score,10.6 z-score,6.92 z-score,3.39 z-score,9 z-score,9.76 z-score,6.16 z-score
CCGATTAACATCAAAGTTCCCCCTGATGTTAATCGGGTCTTGATTCGCTTGACGCTGCTG,8.84 z-score,8.65 z-score,9.29 z-score,11.3 z-score,8.65 z-score,7.49 z-score,6.75 z-score
CCGATTAACATCACATTTTCCCCTGATGTTAATCGGGTCTTGATTCGCTTGACGCTGCTG,6.76 z-score,8.07 z-score,10.5 z-score,9.7 z-score,3.97 z-score,5.38 z-score,6.01 z-score
CCGATTAACATCAGGGAATCTACTGATGTTAATCGGGTCTTGATTCGCTTGACGCTGCTG,2.43 z-score,3.44 z-score,3.68 z-score,1.94 z-score,4.76 z-score,4.82 z-score,2.96 z-score
CCGATTAACATCAGGGATATACCTGATGTTAATCGGGTCTTGATTCGCTTGACGCTGCTG,3.17 z-score,3.3 z-score,1.91 z-score,1.14 z-score,6.4 z-score,5.31 z-score,1.99 z-score

Sequence,binding signal (GST-Ap-NF-kB RHD),binding signal [1],binding signal [2],binding signal (GST-Co-NF-kB),binding signal (GST-Dm-Relish),binding signal (GST-Aq-NF-kB),binding signal (GST-Hu-p50)
CCGATTAACATCAATAAATCCCCTGATGTTAATCGGGTCTTGATTCGCTTGACGCTGCTG,7.78 z-score,9.33 z-score,11.6 z-score,4.45 z-score,9.26 z-score,6.63 z-score,7.71 z-score
CCGATTAACATCACCGTTCCCCCTGATGTTAATCGGGTCTTGATTCGCTTGACGCTGCTG,6.48 z-score,5.21 z-score,6.93 z-score,6.76 z-score,2.76 z-score,4.51 z-score,5.25 z-score
CCGATTAACATCAGGACCCCCCCTGATGTTAATCGGGTCTTGATTCGCTTGACGCTGCTG,7.35 z-score,4.56 z-score,3.23 z-score,2.94 z-score,6.37 z-score,7.44 z-score,4.44 z-score
CCGATTAACATCAGGATTTCCCATGATGTTAATCGGGTCTTGATTCGCTTGACGCTGCTG,3.95 z-score,5.23 z-score,4.48 z-score,3.18 z-score,5.84 z-score,5.27 z-score,3.73 z-score
CCGATTAACATCAGAATTTCCCCTGATGTTAATCGGGTCTTGATTCGCTTGACGCTGCTG,9.18 z-score,10.1 z-score,11.5 z-score,8.73 z-score,6.98 z-score,8.28 z-score,6.93 z-score
CCGATTAACATCAGGGGAACGGATGATGTTAATCGGGTCTTGATTCGCTTGACGCTGCTG,4.83 z-score,5.28 z-score,6.1 z-score,4.35 z-score,1.58 z-score,3.47 z-score,3.91 z-score
CCGATTAACATCAGGGGAACTTATGATGTTAATCGGGTCTTGATTCGCTTGACGCTGCTG,7.4 z-score,8.58 z-score,8.41 z-score,7.21 z-score,7.11 z-score,6.48 z-score,5.95 z-score
CCGATTAACATCAAGTTTCCCCATGATGTTAATCGGGTCTTGATTCGCTTGACGCTGCTG,6.19 z-score,6.87 z-score,9.07 z-score,9.1 z-score,2.4 z-score,5.26 z-score,5.62 z-score
CCGATTAACATCAATATTCCCCATGATGTTAATCGGGTCTTGATTCGCTTGACGCTGCTG,7.4 z-score,8.39 z-score,8.19 z-score,8.46 z-score,3.77 z-score,5.97 z-score,5.88 z-score
CCGATTAACATCACAAAAAACCCTGATGTTAATCGGGTCTTGATTCGCTTGACGCTGCTG,3.76 z-score,4.37 z-score,4.38 z-score,1.78 z-score,5.51 z-score,5.58 z-score,4.61 z-score
CCGATTAACATCAGGGGATTTACTGATGTTAATCGGGTCTTGATTCGCTTGACGCTGCTG,8.92 z-score,9.25 z-score,10.4 z-score,3.45 z-score,10.5 z-score,7.83 z-score,7.61 z-score
CCGATTAACATCACCAACCCCCCTGATGTTAATCGGGTCTTGATTCGCTTGACGCTGCTG,5.65 z-score,3.47 z-score,4.4 z-score,3.02 z-score,5.37 z-score,3.88 z-score,4.51 z-score
CCGATTAACATCACCCATTTCCCTGATGTTAATCGGGTCTTGATTCGCTTGACGCTGCTG,2.51 z-score,3.07 z-score,3.99 z-score,3 z-score,1.35 z-score,2.52 z-score,2.57 z-score
CCGATTAACATCAAAAAACTCCCTGATGTTAATCGGGTCTTGATTCGCTTGACGCTGCTG,6.44 z-score,8.22 z-score,8.11 z-score,3.38 z-score,7.13 z-score,7.46 z-score,5.69 z-score
CCGATTAACATCAGGGGATTTCATGATGTTAATCGGGTCTTGATTCGCTTGACGCTGCTG,9.36 z-score,9.75 z-score,10.8 z-score,3.46 z-score,8.36 z-score,6.85 z-score,7.42 z-score
CCGATTAACATCAGGGAAAATAATGATGTTAATCGGGTCTTGATTCGCTTGACGCTGCTG,3.42 z-score,6.84 z-score,8.05 z-score,5.52 z-score,2.1 z-score,4.47 z-score,4.74 z-score
